Our source for the growth values is PubChem BioAssay (NCI).

Some test systems named below: SK-MEL-2 melanoma; EKVX NSCLC; SN12C renal; UO-31 renal; TK-10 renal; ACHN renal; CAKI-1 renal; A498 renal; CCRF-CEM leukemia; MOLT-4 leukemia; SR leukemia; RPMI-8226 leukemia; OVCAR-8 ovarian; OVCAR-5 ovarian; OVCAR-4 ovarian; SK-OV-3 ovarian; IGROV1 ovarian; OVCAR-3 ovarian; HS 578T breast; NCI/ADR-RES ovarian.
Holding throughout (assay): NCI-60 one-dose screen, 48 h (100 = growth as untreated, 0 = no growth, -100 = all killed)
Holding throughout (details): 10 µM unless noted

The structures appear in SMILES notation. This is part of a sample that, as a whole, favours compounds with a hit. Of some 83,000 tested, about 20% had one in any assay.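 How to read the values: 0–100, growth inhibition (40 = 60% inhibited); 0, no net growth; -100 to 0, cell death (-40 = 40% of starting cells died; -100 = all dead).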 Values without a mark were called inactive. Calls of active or inactive are those of the source. Rule for the calls: active = growth percent below 10; inactive = the rest.

For the compound `CCN=c1sc2c(n1NC(=O)c1cc3ccc1CCc1ccc(cc1)CC3)C(=O)c1ccccc1C2=O`, the growth is -40.6% (active) in the assay on SK-MEL-2 melanoma; -61.3% (active) with EKVX NSCLC; -91.2% (active) with SN12C renal; -73.1% (active) in the assay with UO-31 renal; 88.6% with TK-10 renal; -90.2% (active) with ACHN renal. Besides, the growth in the assay with CAKI-1 renal is 8.85% (active); in the assay on A498 renal, 51.6%; in the assay with CCRF-CEM leukemia it was -16% (active); with MOLT-4 leukemia, -32.8% (active); in the assay with SR leukemia it was -3.66% (active); in the assay on RPMI-8226 leukemia it was -33.6% (active). The growth in the assay with OVCAR-8 ovarian was -82.6% (active); in the assay with OVCAR-5 ovarian, -77.4% (active); in the assay with OVCAR-4 ovarian, -98.4% (active); in the assay with SK-OV-3 ovarian, 62%; in the assay on IGROV1 ovarian, -39.8% (active); with OVCAR-3 ovarian it was -18.8% (active). In addition, the figures for the growth with HS 578T breast and in the assay on NCI/ADR-RES ovarian were -8.98% (active) and -22.8% (active), respectively.

As for `c1ccc2c(-c3cnn4cc(-c5ccc(N6CCNCC6)cc5)cnc34)ccnc2c1`, the growth in the assay on SK-MEL-2 melanoma is -59.2% (active); with EKVX NSCLC, -37.3% (active); with SN12C renal, -75.5% (active); with UO-31 renal, -93.4% (active); in the assay with TK-10 renal it was -74.8% (active); in the assay on ACHN renal it was -99.3% (active). Also, the growth in the assay on CAKI-1 renal was -99.6% (active); in the assay on A498 renal, -87% (active); with CCRF-CEM leukemia, -48.2% (active); in the assay with MOLT-4 leukemia it was -28.7% (active); in the assay on SR leukemia it was -19.1% (active); with RPMI-8226 leukemia it was -52.8% (active). Moreover, the growth was -46.9% (active) with OVCAR-8 ovarian; -85.3% (active) with OVCAR-5 ovarian; -65.8% (active) in the assay on OVCAR-4 ovarian; -86.4% (active) in the assay on SK-OV-3 ovarian; -79.7% (active) in the assay on IGROV1 ovarian; -83.2% (active) with OVCAR-3 ovarian. Moreover, the growth is -68.7% (active) in the assay on HS 578T breast and -42.5% (active) in the assay with NCI/ADR-RES ovarian.

Take `COc1ccc(/C=N/NC(=O)Cn2nnc3ccccc32)cc1`: the growth was 100% in the assay on SK-MEL-2 melanoma; 101% in the assay on EKVX NSCLC; 86.6% in the assay on SN12C renal; 77.8% in the assay with UO-31 renal; 111% in the assay on TK-10 renal; 94.6% in the assay with ACHN renal. For the same compound, the growth was 90.4% with CAKI-1 renal; 98.4% in the assay with A498 renal; 106% with CCRF-CEM leukemia; 93% with MOLT-4 leukemia; 96% with SR leukemia; 101% in the assay on RPMI-8226 leukemia. Besides, the growth was 96.7% with OVCAR-8 ovarian; 104% in the assay with OVCAR-5 ovarian; 115% in the assay on OVCAR-4 ovarian; 95.5% in the assay on SK-OV-3 ovarian; 95.9% with IGROV1 ovarian; 95% in the assay on OVCAR-3 ovarian. In addition, the growth with HS 578T breast was 77.6%; in the assay on NCI/ADR-RES ovarian, 104%.

As for `O=C(Nc1ncc(Cc2ccc(Cl)cc2)s1)c1ccc2c(c1)OCCO2`, the growth was 41% with SK-MEL-2 melanoma; 35.7% with EKVX NSCLC; 30.8% with SN12C renal; 50.2% with UO-31 renal; 49.5% in the assay with TK-10 renal; 29.8% in the assay with ACHN renal. For the same compound, the growth was 28.7% with CAKI-1 renal; -2.66% (active) in the assay with A498 renal; 15.4% in the assay with CCRF-CEM leukemia; 6.99% (active) in the assay on MOLT-4 leukemia; 4.7% (active) with SR leukemia; 20% with RPMI-8226 leukemia. In addition, the growth with OVCAR-8 ovarian is 21.7%; in the assay on OVCAR-5 ovarian, 37.1%; in the assay on OVCAR-4 ovarian, 50%; in the assay on SK-OV-3 ovarian, 33.4%; in the assay with IGROV1 ovarian, 22.3%; in the assay on OVCAR-3 ovarian, 2.45% (active). Further, the growth in the assay with HS 578T breast was 23.6%; with NCI/ADR-RES ovarian, 10.9%.

For the compound `COc1cc(/C=C2\CN(S(=O)(=O)c3ccc(C)cc3)C/C(=C\c3cc(CN4CCCC4)c(O)c(OC)c3)C2=O)cc(CN2CCCC2)c1O`, the growth with SK-MEL-2 melanoma is 14.4%; with EKVX NSCLC it was 0.183% (active); in the assay with SN12C renal, -56.1% (active); in the assay on UO-31 renal it was 4.71% (active); in the assay with TK-10 renal, 24.7%; in the assay with ACHN renal, 1.63% (active). For the same compound, the growth in the assay on CAKI-1 renal was 23.9%; in the assay with A498 renal it was 40.9%; in the assay with CCRF-CEM leukemia, -5.62% (active); in the assay with MOLT-4 leukemia, -8.53% (active); in the assay with SR leukemia it was -19.4% (active); in the assay with RPMI-8226 leukemia, -34.6% (active). Further, the growth in the assay on OVCAR-8 ovarian is 8.04% (active); in the assay on OVCAR-5 ovarian it was -2.7% (active); in the assay on OVCAR-4 ovarian, 12.1%; in the assay on SK-OV-3 ovarian, 33.9%; in the assay with IGROV1 ovarian it was -20.1% (active); in the assay on OVCAR-3 ovarian, -27.8% (active). Besides, the figures for the growth in the assay on HS 578T breast and with NCI/ADR-RES ovarian were 9.95% (active) and 77.8%, respectively.

In the case of `C/C(=N\NC(=O)c1ccc(C(C)(C)C)cc1)c1ccc(O)cc1O`, the growth in the assay with SK-MEL-2 melanoma is 42.8%; in the assay on EKVX NSCLC it was 22%; in the assay on SN12C renal, 33.7%; in the assay on UO-31 renal, 16.8%; in the assay with TK-10 renal, 40.5%; in the assay on ACHN renal, 16.5%. Besides, the growth is 17.1% in the assay on CAKI-1 renal; 42.3% in the assay on A498 renal; 14.5% in the assay with CCRF-CEM leukemia; 18.2% with MOLT-4 leukemia; 19.2% in the assay on SR leukemia; 28.5% in the assay with RPMI-8226 leukemia. Besides, the growth with OVCAR-8 ovarian is 22.9%; with OVCAR-5 ovarian, 39.9%; in the assay on OVCAR-4 ovarian, 15%; with SK-OV-3 ovarian, 27.7%; with IGROV1 ovarian it was 23.8%; in the assay with OVCAR-3 ovarian, 6.18% (active). In addition, the growth in the assay with HS 578T breast is 59.8%; with NCI/ADR-RES ovarian it was 10.3%.

Take `O=[N+]([O-])c1ccc(Oc2cccc3c(Oc4ccc([N+](=O)[O-])cc4[N+](=O)[O-])cccc23)c([N+](=O)[O-])c1`: the growth was 90.4% in the assay on SK-MEL-2 melanoma; 77.7% in the assay with EKVX NSCLC; 74.8% with SN12C renal; 72.8% in the assay on UO-31 renal; 119% with TK-10 renal; 93.4% with ACHN renal. The growth with CAKI-1 renal is 89.2%; with A498 renal, 108%; in the assay on CCRF-CEM leukemia it was 95.7%; in the assay on MOLT-4 leukemia, 102%; in the assay on SR leukemia, 77.5%; with RPMI-8226 leukemia, 95.6%. In addition, the growth was 77.7% in the assay on OVCAR-8 ovarian; 109% in the assay on OVCAR-5 ovarian; 87.8% in the assay on OVCAR-4 ovarian; 83.1% with SK-OV-3 ovarian; 79.6% in the assay on IGROV1 ovarian; 95.2% in the assay on OVCAR-3 ovarian. Further, the growth was 88.1% in the assay on HS 578T breast and 79.9% with NCI/ADR-RES ovarian.
